Molecules are shown by their SMILES. In all, about 290,000 compounds went through this assay and about 2,300 (0.79%) were called active. No stated cut-off is given here; in the data, active means inhibition above about 22%; inactive means the rest. This excerpt belongs to a sample that is enriched for actives.

A short description of this assay: IEC-6 cell viability reduction – luminescence, cytotoxicity control for KLF5 inhibitor project, primary screen (AID 1825).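 Further: 0% = plate median of test compound wells and 100% = cytotoxic reference compound wells.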 To be noted: IEC-6 cytotoxicity, at 5 µM, hits give high values.
As a reminder, the inhibition is the drop in the measured response relative to a control, in per cent. As for `O=C(Nn1cnnc1)c1cc(Cl)ccc1Cl`, the inhibition was 1.3% (inactive). In the case of `COc1ccc(/C=N/Nc2nc3ccccc3c(=O)[nH]2)cc1` it was 1.1% (inactive). Then `COc1ccc(CCNC(=O)c2c(C)nn(-c3ccccc3)c2Cl)cc1`, with -1.7% (inactive). Consider `O=C(Nn1cc(C(=O)N2CCN(c3ccccc3F)CC2)c2ccccc2c1=O)c1cnccn1`, for which the inhibition was 23.7% (active). Turning to `Cc1ccccc1-c1nc(C#N)c(NCc2ccco2)o1`, the inhibition was -5.6% (inactive).

With `O=C(c1cc2sccc2n1Cc1ccc(F)cc1)N1CCc2ccccc21`, the inhibition was 1.8% (inactive). For the compound `Cc1nn(CC(=O)N2CCCCC2)c(=O)c2nn(-c3ccccc3)c(C)c12`, the inhibition is -5.3% (inactive). For `COc1ccc(NC(=O)c2cc(-c3ccc(C)cc3)on2)cc1`, the inhibition is 2.3% (inactive). For `COc1ccc(CNS(=O)(=O)c2cc(-c3cc(C)no3)ccc2C(C)C)cc1`, the inhibition was 77.6% (active).

With `CCOc1cc(C)c(S(=O)(=O)NCc2ccccn2)cc1C`, the inhibition was 4.3% (inactive). Then `Cc1cccc(NS(=O)(=O)c2ccc(-c3cnc(C4CC4)o3)cc2)c1`, with 77.2% (active); and `Cn1c(Nc2cccc(Cl)c2)nc2ccccc21`, with 4.2% (inactive); and `Cc1ccccc1NCC(=O)N/N=C\c1ccc([N+](=O)[O-])s1`, with -4.9% (inactive). `O=C(CN1C(=O)C2C3C=CC(C3)C2C1=O)Nc1nc(-c2ccccn2)cs1` (centres undefined): the inhibition is 32.2% (active). `Cc1ccc(Nc2c3c(nc4ccccc24)CCC3)cc1`: the inhibition was 7.5% (inactive).

On to `O=C(COC(=O)c1ccc(F)cc1)Nc1nc2ccc([N+](=O)[O-])cc2s1`, for which the inhibition was -0.2% (inactive). Regarding `CCc1ccc(CN(C)C(=O)C2CCC(=O)N(Cc3cccc(OC)c3)C2)nc1` (centres undefined), the inhibition was 5.8% (inactive). In the case of `COc1cccc(CNC(=O)c2nnn(CC(=O)Nc3cc(Cl)ccc3C)c2N)c1` it was 19.7% (inactive); in that of `CCn1ccnc1CN(C)C(=O)c1cc(COc2ccc(Cl)cc2OC)on1`, 1.4% (inactive); in that of `COc1ccc(C(=O)Nc2ccc(NC(=O)C(C)C)nc2)cc1`, -0.5% (inactive). Then `O=C(c1ccc(OC2CCN(Cc3ccccn3)CC2)cc1)N1CCCCCC1`, with -0.7% (inactive); and `Clc1cccc(N=C2NN=C(c3ccc4c(c3)OCCO4)CS2)c1`, with -1.6% (inactive). With `O=S(=O)(c1ccc(Br)cc1)n1ccc2ccccc21`, the inhibition is 3.2% (inactive). Then `O=C1C(=O)N(CC2COc3ccccc3O2)c2ccccc21` (centres undefined), with 65.8% (active); and `CCC(=O)Nc1ccc(C(=O)NNC(=O)c2ccc(Cl)cc2)cc1`, with 2.4% (inactive); and `CCOc1ccc(NC(=O)c2nc(SCC)ncc2Cl)cc1`, with 12.7% (inactive). In the case of `CN1CCC(CN)(N2CCN(c3ccccc3)CC2)CC1` it was -4.9% (inactive); in that of `O=C(c1cc(COc2ccc(F)c(F)c2)on1)N1CCOCC1`, 0.8% (inactive). For the compound `CC[n+]1cc(C)ccc1/C=C/c1ccc(N(C)C)cc1`, the inhibition is 38.6% (active).

The record behind these values is PubChem BioAssay AID1825 (The Scripps Research Institute Molecular Screening Center, 2009).
